# Only some compounds are listed: those with a hit (about 7.3% of all), similar ones and a draw of the others.
# AmpC detergent: AmpC beta-lactamase inhibition with detergent present. P00811. AmpC hydrolysis of nitrocefin, absorbance 480 nm, 0.01% Triton. Potency, µM (top dose mostly 114 µM), inactives show top-dose activity change, negative = inhibition, usual class: inhibitors. 370,000 compounds, 0.041% hits;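 also: potency is read from the fitted curve at half-maximal effect; 0% = no-compound wells and -100% = no-enzyme wells; nearly all actives have a fitted effect of over 25% in size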
# Target sequence (P00811 whole entry, looked up): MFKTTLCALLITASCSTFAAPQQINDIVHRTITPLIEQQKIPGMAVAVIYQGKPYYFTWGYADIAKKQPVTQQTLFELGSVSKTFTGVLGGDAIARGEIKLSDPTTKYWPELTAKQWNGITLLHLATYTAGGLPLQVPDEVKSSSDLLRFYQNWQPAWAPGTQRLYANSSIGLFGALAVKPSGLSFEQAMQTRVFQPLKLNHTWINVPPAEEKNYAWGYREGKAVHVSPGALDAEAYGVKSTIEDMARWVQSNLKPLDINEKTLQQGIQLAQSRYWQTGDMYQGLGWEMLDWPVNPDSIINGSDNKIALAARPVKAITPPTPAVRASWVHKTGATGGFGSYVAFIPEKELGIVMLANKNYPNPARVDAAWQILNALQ
#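 20 mM phosphate pH 7.0 + 0.01% (detergent screen) or 0.0001% Triton X-100; 5.3 nM AmpC reagent; cpd preinc 15 min RT; nitrocefin (800 uM stock) to start; A480 q20 s × 4 min; Activity was normalised to no-enzyme and no-compound control wells.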
# HCMV inh: human cytomegalovirus inhibition | AID 1259415 | activity change, negative = inhibition, % at 57.5 µM | HFF cells, HCMV-luciferase reporter, 72 h; hits give low values | 410,000 compounds, 4.5% hits; in the data active = activity change below about -60%; inconclusive = no clear call, values can overlap the other calls; inactive = above about -39%
#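 Steps: HFFs plated, 16 h 37C; compounds added; HCMV-luciferase added to MOI 1 PFU/cell; 72 h 37C; OneGlo reagent, 5 min room temperature; luminescence read, normalized to controls.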
# AmpC no deterg: blocks E. coli AmpC beta-lactamase in detergent-free assay; Potency, µM (highest dose often 57.1 µM), without a hit: at the highest dose activity change, negative = inhibition, most hits filed as inhibitors; P00811; AmpC nitrocefin hydrolysis, absorbance 480 nm, 0.0001% Triton; 330,000 compounds, 0.52% hits;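 also: potency is read from the fitted curve at half-maximal effect; plate controls were no compound for no effect and no enzyme for full effect; nearly all actives have a fitted effect of over 20% in size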
#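 AmpC (5.3 nM in the dispensed reagent) in 20 mM phosphate pH 7.0 with 0.01% (detergent screen) or 0.0001% Triton X-100 was preincubated with compounds for 15 min at room temperature. Nitrocefin was then added from an 800 uM solution, and hydrolysis was followed at 480 nm.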
# FMDV antiviral: antivirals against foot and mouth disease virus; 410,000 compounds, 1.2% hits; FMDV antiviral cell-based qHTS; Potency, µM (series often up to 57.9 µM), without a hit: top-dose activity change, negative = inhibition, hits mostly inhibitors; calls by dose curve; tested in HEK293T cells; also: read-out not given here; potency is read from the fitted curve at half-maximal effect; nearly all actives have a fitted effect of over 45% in size
# HCV inhibitor: blocks hepatitis C virus; Huh7.5.1 HCVcc-Cre infection, luciferase reporter, 44 h; Potency, µM (titrated, usually from 41.8 µM), inactives show top-dose activity change, negative = inhibition, actives largely listed as inhibitors; 340,000 compounds, 3.4% hits; AID 651820; also: potency is read from the fitted curve at half-maximal effect
#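 Cells seeded at 1,000/well and cultured 4 h, then compounds added followed by HCVcc-Cre virus (~0.5 moi). After 44 h further culture, luciferase substrate was added, plates held 15 min at room temperature, and luminescence read for 15 sec.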
# The depositor's hits bear a star; ? = inconclusive; . = not tested or not shown; [ ] = another dose, or the depositor's remark. Unless noted, calls follow the shape of the dose curve; as a rule, active = well fitted curve in the direction sought with a large enough effect; inconclusive = small, poorly fitted or top-dose-only effect, or another doubt; inactive = no such curve, though single readings can be large; an effect the other way counts as inactive or inconclusive. Unless noted, % is scaled to controls: 0 for no effect and ±100 for the full control effect.
SMILES,AmpC detergent,HCMV inh,AmpC no deterg,FMDV antiviral,HCV inhibitor
CC(=O)N1CCN(c2ccc(NC(=O)c3ccc(Br)o3)cc2Cl)CC1,-8%,-31,-4%[2.29 µM],18%,-19%
COc1ccc2c(CNCCc3ccc(SC)cc3)c(C(=O)O)n(Cc3ccc(F)cc3)c2c1,16%,-74*,.,-18%,.
CCOC(=O)C(C)Oc1cc(C)cc2oc(=O)c3c(c12)CCCC3 (stereo not drawn),-4%,26,12%,?,10µM*
COc1cc(Cl)c(NC(=O)CCc2nc3cccnc3n2-c2ccccc2)c(OC)c1,5%,-24,.,?,.
COc1ccc(CNCC(O)(c2ccc(Cl)cc2)c2ccc(Cl)cc2)cc1OC,5%,18,37%,?,13µM*
CCN(CC)Cc1c(O)ccc2c(=O)c(Oc3ccccc3OC)coc12,7%,-61*,-31%,-14%,6%
CCc1ccc(NS(=O)(=O)c2ccc3c(c2)oc(=O)n3C)cc1,-2%,?,-30%,-12%,?
Cc1cccc(N2CCN(C(=O)COc3ccc4c(C)cc(=O)oc4c3C)CC2)c1C,2%,-34,65%,?,10µM*
Cc1ccc(NS(=O)(=O)c2ccc3c(c2)oc(=O)n3C)cc1C,1%,-101*,-20%,15%,?
CCOc1ncccc1C(=O)Nc1cc(S(=O)(=O)N(CC)CC)ccc1N1CCOCC1,.,-66*,162%,?,?
CC(=O)NN1C(=O)c2ccc3c4c(ccc(c24)C1=O)C(=O)N(NC(C)=O)C3=O,-6%,-104*,8%,-19%,10µM*
Cc1ccc(-n2cccc2/C=C2\C(=N)N3N=C(C(C)C)SC3=NC2=O)cc1,?,-1,16µM*,-14%,-6%
Fc1ccc2[nH]c3c(N4CCN(c5ccccc5)CC4)ncnc3c2c1,-1%,-97*,-57%,?,7.9µM*
Cc1ccc(NC(=O)c2ccc([N+](=O)[O-])o2)cc1S(=O)(=O)N1CCOCC1,4%,-95*,-23%,-25%,10µM*
COc1cc(-c2nccc3[nH]nc(-c4ccncc4)c23)cc(OC)c1OC,.,-9,.,.,.
Cc1ccc(-c2csc(NC(=S)NC(=O)/C=C/c3ccco3)n2)cc1,0%,-37,4µM*,15%,13µM*
COc1ccc(-c2noc3c2-c2nc(-c4ccccc4F)sc2CC3)cc1,?,-16,-22%,-20%,?
COC(=O)Cc1c(C)c2ccc(OCC(=O)N3CCCC3)c(C)c2oc1=O,0%,6,2%,-22%,?
O=C(Cc1csc(NC(=O)Nc2ccc(Cl)cc2)n1)NCc1ccccn1,-5%,-8,-4%,-21%,?
NC(=O)OCC(O)COc1ccc(Cl)cc1 (stereo not drawn),-8%,-2,-12%,0%,15%
CCCCCc1cc(O)c2c3c(c(=O)oc2c1)CN(C)CC3,4%,-34,-15%,10%,10µM*
Cc1ccc(/C=C/c2ccc3cccc(O)c3n2)s1,2%,114,-36%,21%,?
CC(C)C(=O)N1CCN(c2ccc(NC(=O)c3ccc([N+](=O)[O-])o3)cc2)CC1,-8%,-98*,-13%,-21%,?
COc1ccc(NS(=O)(=O)c2ccc3c(c2)oc(=O)n3C)c(OC)c1,-13%,-6,-5%,-12%,-6%
CCOC(=O)C1(Cc2ccccc2Cl)CCN(Cc2csc(C(C)=O)c2)CC1,5%,-8,90%,-22%,13µM*
CCOCCCNC(=O)C(NC(=O)c1ccc(NC(C)=O)cc1)c1ccc(Cl)cc1 (stereo not drawn),-10%,-63*,3%,0%,0%
Cc1ccc(-n2c(N)c(C(=O)N3CCOCC3)sc2=S)cc1,?,-4,-4%,3%,?
COc1cnc(-c2ccccc2)[nH]c1=O,3%,-1,-8%,-7%,9%
CCCCN(C(=O)C1CCCO1)c1c(N)n(CC(C)C)c(=O)[nH]c1=O (stereo not drawn),-18%,-34,-9%,-22%,10%
CC1CN(CC(O)COC(c2ccc(Cl)cc2)c2ccc(Cl)cc2)CC(C)O1 (stereo not drawn),-2%,53,200%,?,10µM*
